In PubChem BioAssay (EPA / NIEHS) one finds outcome and AC50 data, which are given here for 13 compounds.

Inconclusive results are not listed. Calls of active or inactive are those of the source. The calls were made as follows: active = hit-call score of the fitted dose curve at least 0.9, where 1 is the maximum; inconclusive = response in the unintended direction; inactive = score below 0.9.

The nature of this test: ACEA_ER_AUC_viability: ACEA Biosciences xCELLigence Real-Time Cell Analysis on Estrogen Receptor Agonism for Viability (AID 2283782).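 Also: continuous compound exposure with impedance area under curve over 80 h; hit means loss of impedance signal meaning reduced cell growth or viability.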 The essentials: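 T47D cells preconditioned in phenol red-free RPMI with charcoal-stripped FBS, then dosed with 8-point 1:4 series from 100 uM (up to 0.5% DMSO). Impedance monitored up to ~80 h; area-under-curve loss versus DMSO taken as viability.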
Regarding `CC(C)C(=O)OCc1ccccc1`, the result was inactive.

Usually AC50 stands for the concentration at which the activity in the assay is half-maximal. As for `O=C1C=CC(=O)N1c1ccc(Cc2ccc(N3C(=O)C=CC3=O)cc2)cc1`, the AC50 is 25.1 µM (active).

Consider `CSc1ccc(O)cc1C`, for which the AC50 is 16.2 µM (active).

In the case of `Nc1cccnc1N`, the AC50 was 83.2 µM (active).

For `CO[Si](CCCOCC1CO1)(OC)OC` (stereo not drawn), the AC50 was 76.8 µM (active).

For the compound `OCCC(O)CO` (stereo not drawn), the compound was called inactive.

As for `c1ccc(C[P+](c2ccccc2)(c2ccccc2)c2ccccc2)cc1`, the AC50 was 83.7 µM (active).

`CCCCCCCC/C=C\CCCCCCCC(=O)N(C)CC(=O)O`: the half-maximal activity concentration (AC50) was 83.4 µM (active).

On to `O=C=NCc1cccc(CN=C=O)c1`, for which the result was inactive.

On to `NC(=O)C(F)(F)C(F)(F)C(F)(F)C(F)(F)C(F)(F)C(F)(F)C(F)(F)F`, for which the call was inactive.

Consider `CC(C)(C)C(=O)C1C(=O)c2ccccc2C1=O`, for which the AC50 is 88.2 µM (active).

`OCCCCl`: the compound was classed as inactive.

For the compound `NCC(F)(F)C(F)(F)C(F)(F)C(F)(F)C(F)(F)C(F)(F)F`, the result was inactive.
